# High-throughput results as filed in PubChem BioAssay.
# Hits are enriched below; roughly 3.8% of the tested compounds scored in any of these assays.
# PAFAH1B2 FP inh = PAFAH1B2 enzyme inhibitors, primary screen, biochemical, fluorescence polarization, human; inhibition, % at 3.39 µM; AID 492953, 2010; hit rate 1.2% among 340,000; recombinant PAFAH1B2, FP-rhodamine activity probe; Platelet-activating factor acetylhydrolase IB subunit alpha2 (Homo sapiens), P68402;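 active means inhibition above the mean of all tested compounds plus 3 SD, cut at about 24% in these data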;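 further: 0% = enzyme with DMSO and 100% = wells lacking PAFAH1B2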
# Target sequence (P68402 whole entry, looked up): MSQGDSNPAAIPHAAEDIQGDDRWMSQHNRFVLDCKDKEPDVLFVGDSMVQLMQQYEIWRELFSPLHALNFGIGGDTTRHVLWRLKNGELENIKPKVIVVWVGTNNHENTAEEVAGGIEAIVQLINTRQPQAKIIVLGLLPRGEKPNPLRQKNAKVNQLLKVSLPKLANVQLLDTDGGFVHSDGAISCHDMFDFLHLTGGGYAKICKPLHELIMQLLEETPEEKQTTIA
# pPAFAH FP inh = pPAFAH enzyme inhibitors, primary screen, biochemical, fluorescence polarization, human; Platelet-activating factor acetylhydrolase (Homo sapiens), Q13093; recombinant pPAFAH, FP-rhodamine probe fluorescence polarization; inhibition, % at 3.39 µM; hit rate 1.5% among 330,000; AID 463082, 2010;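 active means inhibition above the mean inhibition across the screen plus 3 SD, cut at about 25% in these data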;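 further: inhibitors block binding of the rhodamine activity-based probe so polarization drops; 0% = enzyme with DMSO and 100% = wells lacking pPAFAH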
# PAFAH1B3 FP inh = PAFAH1B3 enzyme inhibitors, primary screen, biochemical, fluorescence polarization, human | inhibition, % at 3.39 µM | Platelet-activating factor acetylhydrolase IB subunit alpha1 (Homo sapiens), Q15102 | hit rate 0.28% among 340,000 | recombinant PAFAH1B3, FP-rhodamine probe;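 active means inhibition above the screen-wide average of all tested compounds plus 3 SD, cut at about 25% in these data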;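 further: 0% = enzyme with DMSO only and 100% = wells lacking PAFAH1B3 protein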
# Target sequence (Q15102 whole entry, looked up): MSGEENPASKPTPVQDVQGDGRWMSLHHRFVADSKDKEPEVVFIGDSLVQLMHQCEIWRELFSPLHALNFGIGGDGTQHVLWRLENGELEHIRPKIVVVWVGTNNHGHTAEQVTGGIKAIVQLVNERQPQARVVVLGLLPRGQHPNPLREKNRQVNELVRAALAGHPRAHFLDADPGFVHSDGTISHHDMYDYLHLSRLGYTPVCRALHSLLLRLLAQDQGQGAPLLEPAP
# M18AAP inhibitor = PfM18AAP inhibitors, malaria aminopeptidase, primary screen, biochemical, QFRET, recombinant enzyme; H-Glu-NHMec fluorogenic cleavage; hit rate 1.2% among 290,000; inhibition, % at 7.35 µM; M18 aspartyl aminopeptidase (Plasmodium falciparum 3D7);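 active means inhibition above the campaign mean inhibition over all tested compounds plus 3 SD, cut at about 28% in these data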;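 further: 0% = plate median of test compound wells and 100% = 2 mM ZnCl2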
# PAFAH2 inh = PAFAH2 enzyme inhibitors, primary screen, biochemical, fluorescence polarization, human; Platelet-activating factor acetylhydrolase 2, cytoplasmic (Homo sapiens), Q99487; recombinant PAFAH2, FP-rhodamine activity probe; inhibition, % at 3.39 µM; hit rate 0.99% among 340,000; AID 492956, 2010;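 active means inhibition above the mean over all tested compounds plus 3 SD, cut at about 30% in these data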;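 further: inhibitors block probe labeling of enzyme so polarization drops; 0% = enzyme with DMSO and 100% = wells lacking PAFAH2 protein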
# Pemphigus Ab inh = inhibitors of pemphigus antibody binding to DSG3, primary screen, biochemical, bead-based, flow cytometry, scFv-GFP; Desmoglein-3 (Homo sapiens), P32926; DSG3-coupled beads, scFv-anti-DSG3-GFP binding; stronger effect = lower value; binding (percent of control), % at 10 µM; hit rate 0.48% among 310,000;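 active means binding more than 3 SD below its plate's average and above zero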
# Numbers without * were called inactive; . = no result shown.
SMILES,PAFAH1B2 FP inh,pPAFAH FP inh,PAFAH1B3 FP inh,M18AAP inhibitor,PAFAH2 inh,Pemphigus Ab inh
CN1C(=O)C(Cl)(Cl)C(=O)c2ccccc21,-2,.,6,38*,1,109
CC(C)(C)c1cc(=O)[nH]c(SCc2ccccc2Cl)n1,12,27*,4,-10,16,103
CCN(CC)c1ccc(S(=O)(=O)N2CCCCC2)cc1NC(=O)CN1C(=O)NC2(CCCC2)C1=O,8,6,4,.,11,102
O=C(CN1CCN(S(=O)(=O)c2ccc3c(c2)OCCO3)CC1)Nc1cccc(F)c1,0,.,2,.,-8,109
CC1CCCN(CCCNC(=O)c2ccc(N3CCCC3=O)cc2)C1 (stereo unspecified),5,3,13,-4,9,99
COC(=O)CNC(c1ccccc1)c1cc(Br)ccc1NC(=O)CNC(=O)OCc1ccccc1 (stereo unspecified),9,29*,6,8,10,122
O=C(c1ccccc1)c1coc2c1C(=O)c1ccccc1C2=O,3,1,29*,8,48*,104
CCC(=O)OC1(C)C(=O)C2=COC(c3ccc(OC)cc3)=CC2=C(Br)C1=O (stereo unspecified),6,12,14,.,6,94
O=C(N/N=C/c1cc([N+](=O)[O-])cc([N+](=O)[O-])c1O)/C(=C\c1cccs1)NC(=O)c1ccccc1,10,31*,12,13,14,92
COc1cc(/C=N/NC(=O)C(Cc2c[nH]c3ccccc23)NC(=O)OCC(C)C)cc([N+](=O)[O-])c1OCc1ccccc1 (stereo unspecified),4,5,1,8,-1,105
CCOC(=O)C1=C(C)NC(C)=C(C(=O)OCC)C1C(=O)OCC(=O)NC1CCCCC1,0,7,5,.,1,94
Cc1ccc(CC(=S)N2CCOCC2)cc1,0,4,7,29*,7,97
COc1ccc(CNc2ncnc3c2[nH]c2ccccc23)cc1,.,13,.,-1,.,100
O=C1CCC/C(=N/Nc2ccc(Cl)cc2)C1,3,27*,4,9,-2,102
CC1=C2C3OC(=O)C(C)C3CCC2(C)C=C(Cl)C1=O (stereo unspecified),.,.,.,.,.,101
C#CCOCCOCCOCCNc1nc(N2CCN(C(=O)[C@H](CCCCN)n3cc([C@@H](N)CO)nn3)CC2)nc(N2CCN(C(=O)[C@H](Cc3cc4ccccc4[nH]3)n3cc([C@@H](N)CC(C)C)nn3)CC2)n1,.,-2,.,-11,.,.
O=S(=O)(Nc1ccc(S(=O)(=O)N2CCCCCC2)cc1)c1cccs1,13,3,0,4,14,98
Cc1c(Cl)ccc2c(C(O)CBr)cc(-c3ccccc3)nc12 (stereo unspecified),-6,.,0,.,-20,.
COC(=O)\C(C(C)=O)=C(/C=C/C=C/C=C/N(C)C)N(C)C,-4,32*,-5,2,-2,93
COc1ccc(NC(=O)CN(C)S(=O)(=O)c2ccc(Br)s2)cc1,2,-3,4,-4,0,-22*
COc1ccc(NC(=O)CSc2nnnn2Cc2ccccc2)cc1,5,-7,13,2,-6,65*
COc1ccc(OC)c(NC(=O)CSc2sc3c(O)cc(=O)[nH]c3c2C#N)c1,8,20,7,13,25,99
CC1CN(C=O)CC(C)N1CCN1C(C)CN(C=O)CC1C (stereo unspecified),2,.,8,.,-1,129
CCC1=NN2C(=N)/C(=C\c3cccn3-c3ccc(Cl)cc3)C(=O)N=C2S1,42*,3,1,-8,5,110
CC1(C)CC(NC(=O)c2cccc(S(=O)(=O)Nc3cccc(Cl)c3)c2)CC(C)(C)N1,-2,27*,8,.,-4,110
SMILES,PAFAH1B2 FP inh,pPAFAH FP inh,PAFAH1B3 FP inh,M18AAP inhibitor,PAFAH2 inh,Pemphigus Ab inh
CCOc1ncccc1C(=O)OCC(=O)Nc1ncc(C(F)(F)F)cc1Cl,-3,27*,0,-8,17,.
COc1cccc(C(=O)Oc2ccc(/C=N/Nc3ccc(C(=O)O)cc3)cc2OC)c1,10,28*,11,10,1,106
O=C(O)C(=Cc1ccc([N+](=O)[O-])cc1)c1cccc(Cl)c1,.,.,.,.,.,98
COC(=O)Nc1sc2c(c1C(N)=O)CCC(C)C2 (stereo unspecified),1,-6,1,49*,-6,109
Cc1nn(C)c2c1NC(=O)CS2,.,.,.,.,.,99
COc1ccc(/C=N\NC(=O)c2ccc(=O)[nH]n2)cc1O,-1,2,1,15,7,92
Cc1c(Cl)c(C(=O)NNC(=S)Nc2ccc(F)cc2)nn1C,6,-1,5,19,2,99
S=C(NC1CCCCC1)N(CCc1ccccc1)CCc1ccccc1,-3,2,1,-2,-2,120
CCN(C(=O)COC(=O)/C=C/c1ccccc1)C1CCCCC1,3,5,-2,-2,-1,101
C[C@@H]1CN([C@H](C)CO)C(=O)CCCn2nncc2CO[C@H]1CN(C)Cc1cccc(C(=O)O)c1,.,.,.,.,.,102
CC(OCC(O)CN(C)Cc1nc2ccccc2c(=O)[nH]1)c1ccc(Cl)cc1 (stereo unspecified),28*,7,-3,6,1,106
Cc1ccc(-n2cccc2/C=C2/C(=N)N3C(=NC2=O)SN=C3S(C)(=O)=O)cc1,28*,2,-8,6,-6,87
CSc1nnc2c(n1)c(C)nn2-c1cccc(C)c1,5,7,4,2,4,86*
Cc1cc(SCC#N)n2nc(C)c(-c3ccccc3)c2n1,-1,32*,3,21,9,82
CCn1c(-c2csc(-c3ccccc3)n2)n[nH]c1=S,2,2,-4,-11,3,-34*
CCCCC1OC23CCCCC2C(C#N)(C#N)C1(C#N)C(=N)O3 (stereo unspecified),30*,17,36*,2,41*,119
N#Cc1c(SCC(=O)Nc2ccc(C(F)(F)F)cc2)sc2c(O)cc(=O)[nH]c12,10,25*,9,9,-8,99
Cc1cc(=O)[nH]c(SCc2ccccc2)n1,0,-2,5,-17,3,110
COc1ccc2oc(=O)c(-c3csc(Nc4ccc(O)cc4)n3)cc2c1,8,29*,17,4,-5,90
N#CCC(=O)Nc1ccc(C(=O)OCC(=O)Nc2ccc3ccccc3c2)cc1,-26,33*,-31,.,-2,100
